# Publication PMC4336329 (PLoS ONE, 2015)
# Screen size: about 310,000 compounds; about 14,000 (4.5%) showed an effect of 50% or more. Effects have a minus sign here. For the sample, strong results were picked, then their nearest neighbours and some compounds at random.
# Target: human ether-à-go-go-related gene (hERG) potassium channel (human, UniProt Q12809)
# Assay: primary screen, population patch clamp on CHO cells stably expressing hERG; higher = less effect of the substance
# 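Note: peak tail current of the secondary pulse compared with the same well before compound.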
# Sequence of human ether-à-go-go-related gene (hERG) potassium channel (Q12809 whole entry, looked up): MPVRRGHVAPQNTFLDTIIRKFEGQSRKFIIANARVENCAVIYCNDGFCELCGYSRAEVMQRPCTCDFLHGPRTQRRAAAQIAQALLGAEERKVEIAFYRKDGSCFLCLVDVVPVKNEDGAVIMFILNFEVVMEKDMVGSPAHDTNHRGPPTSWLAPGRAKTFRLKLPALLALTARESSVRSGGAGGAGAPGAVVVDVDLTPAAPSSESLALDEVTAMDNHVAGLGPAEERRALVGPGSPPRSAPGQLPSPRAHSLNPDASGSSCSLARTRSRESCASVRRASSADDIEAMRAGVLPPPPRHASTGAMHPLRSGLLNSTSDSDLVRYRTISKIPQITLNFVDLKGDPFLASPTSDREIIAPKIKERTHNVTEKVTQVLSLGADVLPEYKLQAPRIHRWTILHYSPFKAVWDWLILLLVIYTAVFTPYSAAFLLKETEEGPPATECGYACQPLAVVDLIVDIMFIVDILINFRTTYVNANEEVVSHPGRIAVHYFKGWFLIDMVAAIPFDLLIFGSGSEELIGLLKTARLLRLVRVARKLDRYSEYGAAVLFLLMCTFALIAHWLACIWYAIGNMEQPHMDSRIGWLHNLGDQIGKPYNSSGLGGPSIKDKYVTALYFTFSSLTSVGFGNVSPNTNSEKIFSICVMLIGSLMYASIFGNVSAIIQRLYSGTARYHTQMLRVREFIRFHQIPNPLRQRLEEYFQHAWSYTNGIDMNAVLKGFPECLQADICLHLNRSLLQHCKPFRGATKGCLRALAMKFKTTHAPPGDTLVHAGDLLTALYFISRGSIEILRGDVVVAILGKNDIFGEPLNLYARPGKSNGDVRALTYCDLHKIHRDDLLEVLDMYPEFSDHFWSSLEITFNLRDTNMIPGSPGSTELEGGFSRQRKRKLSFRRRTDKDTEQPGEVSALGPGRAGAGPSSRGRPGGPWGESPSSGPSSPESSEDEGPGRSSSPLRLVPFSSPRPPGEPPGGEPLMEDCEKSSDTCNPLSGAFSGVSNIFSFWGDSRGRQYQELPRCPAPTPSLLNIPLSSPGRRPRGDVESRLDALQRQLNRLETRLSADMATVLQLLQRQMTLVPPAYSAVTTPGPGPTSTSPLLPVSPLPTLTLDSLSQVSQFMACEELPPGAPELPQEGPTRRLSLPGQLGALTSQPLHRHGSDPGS
row,Structure (SMILES),"hERG current change (%, negative = inhibition) at 10uM"
1,CS(=O)(=O)N1CCN(C2C3CC4CC(C3)CC2C4)CC1.O=C(O)C(=O)O (centres unmarked),26.3%
2,Cc1c(C(=O)N(Cc2ccc(N(C)C)cc2)CC2CCCO2)oc2ccccc12 (centres unmarked),-26.5%
3,O=C(CCc1nnc(Cc2cccc(C(F)(F)F)c2)o1)NC1CC1,32.2%
4,CC(C)(C)C1CCC(=NNC(=O)C2COc3ccccc3O2)CC1 (centres unmarked),0.995%
5,Br.Cc1ccc(N2Cc3ccccc3C2=N)cc1[N+](=O)[O-],-4.21%
6,CCCNC(=O)NC(C(=O)OC)C12CC3CC(CC(C3)C1)C2 (centres unmarked),-10.8%
7,COc1ccc(OC)c(N(CC(=O)NCCSC2CCCCC2)S(=O)(=O)c2ccccc2)c1,16%
8,COc1cc2cc(C(=O)NCCc3ccccc3)[nH]c2cc1OC,19.2%
9,COCc1ccc(CN2CCc3c([nH]c4ccccc34)C2C(C)(C)C)o1 (centres unmarked),7.25%
10,CCN1CCC2(CCN(C(=O)c3cc(COc4cc(C)ccc4C)on3)C2)C1 (centres unmarked),-54.8%
11,Cc1ccc(NC(=O)CNC(=O)c2ccc3c(c2)OCO3)nc1,1.63%
12,COc1cc(/C=C(\C#N)C(=O)Nc2ccc3ccccc3c2)c([N+](=O)[O-])cc1OC,8.14%
13,COCc1c(C(=O)N2CCN(c3ccc(C(F)(F)F)cn3)CC2)oc2ccccc12,-23.7%
14,O=C(COC(=O)CNC(=O)c1cccs1)Nc1ccc(C(F)(F)F)cc1[N+](=O)[O-],-44%
15,CC(C)(C)c1cnnn1-c1ccc([N+](=O)[O-])cc1,-8.46%
16,COc1ccc(O)c(CN2CCN(CCc3ccccc3)C(CCO)C2)c1 (centres unmarked),-54.6%
17,C/C(Cl)=C/Cn1c(NCCN(C)C)nc2c1c(=O)n(C)c(=O)n2C,-26.9%
18,O=C(NCCc1ccccc1)c1ccc(Cl)c([N+](=O)[O-])c1,-27.2%

row,Structure (SMILES),"hERG current change (%, negative = inhibition) at 10uM"
1,Cc1cc(N2CCN(c3ccccn3)CC2)n2nc(C)nc2n1,-51.4%
2,CCN(CC)CCn1c(NCc2ccc(OC)cc2)nc2ccccc21,-65.5%
3,Cc1ccc(C(OCC(O)CNC(CO)C(O)c2ccc([N+](=O)[O-])cc2)c2ccccc2)cc1 (centres unmarked),-22.4%
4,CCN1C(C(=O)c2ccccc2)=C(Nc2ccccc2C)c2ccccc2S1(=O)=O,-4.84%
5,Cc1c(NS(=O)(=O)c2ccc(NC3CCCC3)c([N+](=O)[O-])c2)c(=O)n(-c2ccccc2)n1C,-19.7%
6,COc1c(C)cc(C(=O)C2CCCN(C(=O)/C=C/c3ccccn3)C2)cc1C (centres unmarked),-15.8%
7,Cc1nc2ccccc2n1C1CCN(CC(=O)NCc2ccc(F)cc2)CC1,-58%
8,O=C(COC(=O)c1ccc(F)cc1)Nc1cc(S(=O)(=O)N2CCOCC2)ccc1N1CCCC1,-28.2%
9,Cc1cccc(NC(=O)CCC2CCN(C(=O)c3ccc(C)s3)CC2)c1,-65.5%
10,CC(=O)n1cc([C@H]2C=C(C(=O)N3CCN(Cc4ccc5c(c4)OCO5)CC3)O[C@@H](OCCCCO)C2)c2ccccc21,-32.7%
11,Cc1nc2ccccc2n1C1CCN(C(=O)Nc2ccccc2)CC1,-60.5%
12,Cc1ccc(NC(=S)N(CCCN2CCOCC2)Cc2cccs2)c(C)c1,-11.7%
13,O=C(NC1CC1)C1=C[C@@H](c2ccccc2)C[C@@H](OCc2ccc(CO)cc2)O1,-38.3%
14,COc1cc(CN2CCCC(C(=O)c3sccc3C)C2)cc(OC)c1O (centres unmarked),-47.8%
15,COc1ccc(S(=O)(=O)N(CC(=O)O)c2ccc(C)cc2)cc1,4%
16,Cc1ccccc1-n1nc(C)c2c(C(=O)NN)cc(-c3ccncc3)nc21,38.5%
17,CC(C)CCNC(=O)c1ccc2c(c1)ncn2C1CCCCC1,-42.8%
